# Data: PubChem BioAssay
# For part of these data: Results with a measured potency or affinity are listed apart. The list shows a part of the results. Activity calls are given as the source filed them.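 The calls were made as follows, unless noted: active = dose curve with midpoint inside tested range, moderate steepness, plateau gap beyond fit error, low compound glow and bead-link interference; inactive = the rest.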
# Legend:
# [1] = target: Cell division control protein 42 homolog (Homo sapiens) (UniProt P60953); experiment: inhibition of fluorescent GTP binding to constitutively active Cdc42 – biochemical, multiplex bead flow cytometry, Bodipy-FL-GTP, dose response (AID 1333;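 active = fitted half-maximal concentration within the tested dose range, moderate curve steepness, a statistically real signal drop, and little compound fluorescence or tag-binding interference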)
# [2] = target: Cell division control protein 42 homolog (Homo sapiens) (UniProt P60953); experiment: inhibition of fluorescent GTP binding to wildtype Cdc42 – biochemical, multiplex bead flow cytometry, Bodipy-FL-GTP, dose response (AID 1334;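 active = fitted half-maximal concentration within the tested range, moderate curve steepness, significant signal drop, and little compound fluorescence or bead-linkage interference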); details: bead-based flow cytometry, Bodipy-FL-GTP binding to GST-Cdc42; at 100 µM (top of the series)
# [3] = system: Ras-related protein Rab-7a (dog), GTP binding; experiment: blockers of fluorescent GTP binding to Rab7 – biochemical, wildtype, multiplex bead flow cytometry, dose response (AID 1336; call rule not given here)
# [4] = target: Ras-related C3 botulinum toxin substrate 1 (Homo sapiens) (UniProt P63000); experiment: inhibition of wildtype Rac1 nucleotide loading – biochemical, multiplex bead flow cytometry, dose response (AID 1340); details: GST-Rac1 beads, Bodipy-FL-GTP binding; at 100 µM (top of the series)
# [5] = target: GTPase HRas (Homo sapiens) (UniProt P01112); experiment: blockade of GTP loading onto mutant Ras – biochemical, activated mutant, multiplex bead flow cytometry, dose response (AID 1341;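 active = dose-response curve with midpoint inside the tested range, moderate steepness, significant amplitude and little compound fluorescence or bead-attachment interference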;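 also: GST-tagged constitutively activated Ras mutant immobilized on beads and multiplexed with other GTPases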)
# [6] = hit retest on RPL19A-GFP reporter strain – cell-based, S. cerevisiae, flow cytometry, cherry picks, mother/daughter gates, confirmation (AID 2270;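 active = GFP response below 50% of the DMSO control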); details: 3 h, at 10 µM, stronger effect = lower value, 100 = same GFP as DMSO wells
# [7] = yeast TOR pathway reporter LAP4-GFP change – cell-based, cherry picks, flow cytometry, mother/daughter gates, confirmation (AID 2271;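 active = GFP response above 150% of the DMSO control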;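 also: ratio of sample to DMSO plate mean so 100% equals DMSO level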); details: S. cerevisiae LAP4-GFP strain, 3 h, at 10 µM, stronger effect = higher value
# [8] = TOR pathway reporter MEP2-GFP, retest of hits – S. cerevisiae, flow cytometry GFP, cherry picks, confirmation (AID 2272;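 active = GFP response above 150% of the DMSO control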;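 also: ratio of well signal to plate DMSO mean so 100% equals DMSO level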); details: S. cerevisiae MEP2-GFP strain, 3 h, at 10 µM, stronger effect = higher value
# [9] = yeast AGP1-GFP fluorescence change, single-dose – cell-based, flow cytometry, S. cerevisiae, cherry picks, confirmation (AID 2273;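 active = GFP response above 150% of the DMSO level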;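 also: median GFP channel fluorescence over the whole cell population gate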); details: S. cerevisiae AGP1-GFP strain, 3 h, at 10 µM
# [10] = TOR pathway CIT2 reporter hit retest – S. cerevisiae, GFP fusion, cherry picks, mother/daughter gates, confirmation (AID 2274;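 active = GFP response above 150% of the DMSO level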); details: S. cerevisiae CIT2-GFP strain, flow cytometry, 3 h, at 10 µM, stronger effect = higher value
# [11] = interference with biotin-avidin bead interaction – biochemical, flow cytometry, bead-based, counter-screen for RGS protein interaction modulators (AID 1783;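 active = inhibition above 50%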;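 also: median green fluorescence of gated singlet beads compared with DMSO control wells; 0% = DMSO wells and 100% = complete loss of bead fluorescence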); details: streptavidin beads, fluorescein-biotin binding, at 10 µM, stronger effect = higher value
# [12] = target: Guanine nucleotide-binding protein G(o) subunit alpha (Homo sapiens) (UniProt P09471); experiment: retest of RGS8-Galphao interaction hits – biochemical, multiplexed bead flow cytometry, single concentration, confirmation (AID 1836; in the data active = binding response below about 72% or above about 130%; inactive = in between;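 also: Galphao activated as GDP AlF4 complex before binding bead RGS8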); details: bead-based flow cytometry RGS8-Galphao binding, fluorescence; at 10 µM; actives lie on both sides
# [13] = target: Guanine nucleotide-binding protein G(o) subunit alpha (Homo sapiens) (UniProt P09471); experiment: retest of RGS7-Galphao interaction hits – biochemical, multiplexed bead flow cytometry, single concentration, confirmation (AID 1837; in the data active = response below about 75% or above about 130%; inactive = in between;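 also: fluorescent Galphao activated with GDP and aluminum fluoride binding bead-coupled RGS7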); details: bead-based flow cytometry RGS7-Galphao binding; at 10 µM; actives lie on both sides
# [14] = target: Regulator of G-protein signaling 16 (Homo sapiens) + Guanine nucleotide-binding protein G(o) subunit alpha (Homo sapiens) (UniProt O15492+P09471); experiment: RGS16 and Galphao interaction regulators – biochemical, single concentration, multiplexed bead flow cytometry, confirmation (AID 1838; in the data active = response below about 74% or above about 130%; inactive = in between;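 also: Galphao activated as the GDP aluminium fluoride complex binding bead-coupled RGS16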); details: bead-based flow cytometry, at 10 µM, actives lie on both sides
# [15] = target: Guanine nucleotide-binding protein G(o) subunit alpha (Homo sapiens) (UniProt P09471); experiment: RGS4 and Galphao interaction regulators – biochemical, single concentration, multiplexed bead flow cytometry, confirmation (AID 1840; in the data active = binding response below about 74% or above about 130%; inactive = in between); details: at 10 µM, actives lie on both sides
# [16] = target: Guanine nucleotide-binding protein G(o) subunit alpha (Homo sapiens) + Regulator of G-protein signaling 19 (Homo sapiens) (UniProt P09471+P49795); experiment: RGS19 interaction with Gαo, hit retest – biochemical, single point, multiplexed bead flow cytometry, confirmation (AID 1841; in the data active = response below about 50% or above about 160%; inactive = in between;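 also: 100% = no compound control and 0% = blank background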); details: bead-based flow cytometry RGS19-Galphao binding; at 10 µM; actives lie on both sides
# [17] = measured here: daughter cell gate
# [18] = measured here: mother cell gate
# [19] = measured here: daughter cell gate response
# [20] = measured here: mother cell gate response
# Chain of Guanine nucleotide-binding protein G(o) subunit alpha (Homo sapiens) (P09471 whole entry, looked up): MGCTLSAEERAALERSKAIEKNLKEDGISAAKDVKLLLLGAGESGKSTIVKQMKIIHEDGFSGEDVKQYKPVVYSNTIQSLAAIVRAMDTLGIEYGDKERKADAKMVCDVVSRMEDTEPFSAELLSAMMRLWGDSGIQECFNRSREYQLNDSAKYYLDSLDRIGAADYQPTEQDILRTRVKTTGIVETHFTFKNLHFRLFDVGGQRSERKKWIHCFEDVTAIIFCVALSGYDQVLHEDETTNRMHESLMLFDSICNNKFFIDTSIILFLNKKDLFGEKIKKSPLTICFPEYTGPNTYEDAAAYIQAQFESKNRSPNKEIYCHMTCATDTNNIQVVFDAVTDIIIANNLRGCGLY
# Chain of Cell division control protein 42 homolog (Homo sapiens) (P60953 whole entry, looked up): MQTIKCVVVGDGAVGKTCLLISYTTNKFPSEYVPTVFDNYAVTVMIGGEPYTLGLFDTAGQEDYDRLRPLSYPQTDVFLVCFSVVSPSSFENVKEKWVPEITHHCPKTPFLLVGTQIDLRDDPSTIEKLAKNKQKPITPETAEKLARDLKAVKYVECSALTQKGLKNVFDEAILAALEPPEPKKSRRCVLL
# Chain of Regulator of G-protein signaling 16 (Homo sapiens) + Guanine nucleotide-binding protein G(o) subunit alpha (Homo sapiens) (O15492 whole entry, looked up): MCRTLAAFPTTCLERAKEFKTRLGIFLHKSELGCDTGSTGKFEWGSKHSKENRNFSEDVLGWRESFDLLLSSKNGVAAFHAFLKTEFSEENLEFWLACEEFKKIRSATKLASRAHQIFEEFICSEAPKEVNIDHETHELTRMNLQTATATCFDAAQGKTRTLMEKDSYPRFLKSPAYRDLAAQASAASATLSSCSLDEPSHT
# Chain of Regulator of G-protein signaling 16 (Homo sapiens) + Guanine nucleotide-binding protein G(o) subunit alpha (Homo sapiens) (P09471 whole entry, looked up): as the sequence (P09471 whole entry, looked up) above
# Chain of Guanine nucleotide-binding protein G(o) subunit alpha (Homo sapiens) + Regulator of G-protein signaling 19 (Homo sapiens) (P09471 whole entry, looked up): as above
# Chain of Guanine nucleotide-binding protein G(o) subunit alpha (Homo sapiens) + Regulator of G-protein signaling 19 (Homo sapiens) (P49795 whole entry, looked up): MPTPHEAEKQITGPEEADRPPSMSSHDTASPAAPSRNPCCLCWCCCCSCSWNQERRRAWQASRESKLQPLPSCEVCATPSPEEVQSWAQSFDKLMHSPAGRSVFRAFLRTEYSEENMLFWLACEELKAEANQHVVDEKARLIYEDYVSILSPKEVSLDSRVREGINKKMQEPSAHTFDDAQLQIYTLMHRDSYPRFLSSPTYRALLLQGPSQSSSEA
smiles,measurement,setting,value
O=C(O)c1cn(Cc2ccc(Cl)cc2)c2ccccc12,outcome,[1],inactive
same,"fluorescence, percent of control (lower = inhibition)",[2],76.5%
same,outcome,[3],inactive
same,"GTP binding signal, raw median fluorescence (lower = inhibition) (MCF (arbitrary fluorescence units))",[4],77.6
same,outcome,[5],inactive
COc1ccc(-c2cc(=NCCCCCC(=O)O)c3cc(C)ccc3o2)cc1,outcome,[1],inactive
same,"fluorescence, percent of control (lower = inhibition)",[2],34.9%
same,outcome,[3],inactive
same,"GTP binding signal, raw median fluorescence (lower = inhibition) (MCF (arbitrary fluorescence units))",[4],132
same,outcome,[5],inactive
CCn1nc(/C=C/c2ccccc2)nc2c(=O)n(C)c(=O)nc1-2,outcome,[3],inactive
same,"GTP binding signal, raw median fluorescence (lower = inhibition) (MCF (arbitrary fluorescence units))",[4],195
same,outcome,[5],inactive
Cc1nc2c(=O)n(C)c(=O)nc-2n(C)n1,outcome,[3],inactive
same,"GTP binding signal, raw median fluorescence (lower = inhibition) (MCF (arbitrary fluorescence units))",[4],251
same,outcome,[5],inactive
O=C(O)c1cn(Cc2ccc(Br)cc2)c2ccccc12,outcome,[1],inactive
same,"fluorescence, percent of control (lower = inhibition)",[2],91.7%
same,outcome,[3],inactive
same,"GTP binding signal, raw median fluorescence (lower = inhibition) (MCF (arbitrary fluorescence units))",[4],74
same,outcome,[5],inactive
Cc1ccc(C)c(OCCn2cc(C(=O)O)c3ccccc32)c1,outcome,[1],inactive
CN(C)c1ccc(/C=C/C=C2/C(=O)NC(=O)N(c3ccccc3)C2=O)cc1,outcome,[1],inactive
same,"fluorescence, percent of control (lower = inhibition)",[2],23.6%
same,outcome,[3],inactive
same,"GTP binding signal, raw median fluorescence (lower = inhibition) (MCF (arbitrary fluorescence units))",[4],155
same,outcome,[5],inactive
COCCCn1c(N)c(C(=O)Nc2sc3c(c2C(=O)OC)CCCC3)c2nc3ccccc3nc21,outcome,[1],inactive
same,"fluorescence, percent of control (lower = inhibition)",[2],85.2%
same,outcome,[3],inactive
same,"GTP binding signal, raw median fluorescence (lower = inhibition) (MCF (arbitrary fluorescence units))",[4],139
same,outcome,[5],inactive
Cc1ccc(C)c(OCCCn2cc(C(=O)O)c3ccccc32)c1,outcome,[1],inactive
same,"fluorescence, percent of control (lower = inhibition)",[2],61.7%
same,outcome,[3],inactive
same,"GTP binding signal, raw median fluorescence (lower = inhibition) (MCF (arbitrary fluorescence units))",[4],36.2
same,outcome,[5],inactive
CCOCCCn1c(N)c(C(=O)Nc2sc3c(c2C(=O)OC)CCCC3)c2nc3ccccc3nc21,outcome,[1],inactive
same,"fluorescence, percent of control (lower = inhibition)",[2],64.4%
same,outcome,[3],inactive
same,"GTP binding signal, raw median fluorescence (lower = inhibition) (MCF (arbitrary fluorescence units))",[4],127
same,outcome,[5],inactive
CCCCN1C(=O)/C(=C\c2ccco2)C(=O)N(CCc2ccccc2)C1=O,outcome,[1],inactive
same,"fluorescence, percent of control (lower = inhibition)",[2],77.8%
same,outcome,[3],inactive
same,"GTP binding signal, raw median fluorescence (lower = inhibition) (MCF (arbitrary fluorescence units))",[4],129
same,outcome,[5],inactive
CCOc1ccc(C2SCC(=O)Nc3c2c(C)nn3C2CCOC(C)(C)C2)cc1 (stereo not drawn),outcome,[1],inactive
same,"fluorescence, percent of control (lower = inhibition)",[2],96.5%
same,outcome,[3],inactive
same,"GTP binding signal, raw median fluorescence (lower = inhibition) (MCF (arbitrary fluorescence units))",[4],195
same,outcome,[5],inactive
CCOC(=O)c1c(NC(=O)c2c(N)n(CCCOC)c3nc4ccccc4nc23)sc2c1CCCC2,outcome,[1],inactive
same,"fluorescence, percent of control (lower = inhibition)",[2],77.3%
same,outcome,[3],inactive
same,"GTP binding signal, raw median fluorescence (lower = inhibition) (MCF (arbitrary fluorescence units))",[4],151
same,outcome,[5],inactive
C[C@]12CC[C@@H](O)C[C@@H]1CC[C@@H]1[C@@H]2CC[C@]2(C)[C@@H](O)CC[C@@H]12,GFP response vs DMSO,[6],92.2% (inactive)
same,GFP response vs DMSO,[6]; [17],87.3%
same,GFP response vs DMSO,[6]; [18],94.1%
same,GFP response relative to DMSO,[7],112% (inactive)
same,GFP response relative to DMSO,[7]; [19],107%
same,GFP response relative to DMSO,[7]; [20],119%
same,GFP response vs DMSO,[8],89.9% (inactive)
same,"GFP response, % of DMSO",[9],90% (inactive)
same,"GFP response, % of DMSO",[10],85.5% (inactive)
same,"GFP response, % of DMSO",[10]; [17],86.2%
same,"GFP response, % of DMSO",[10]; [18],87.8%
Cc1cc(OCCCn2cc(C(=O)O)c3ccccc32)ccc1Cl,outcome,[1],inactive
same,"fluorescence, percent of control (lower = inhibition)",[2],58.1%
same,outcome,[3],inactive
same,"GTP binding signal, raw median fluorescence (lower = inhibition) (MCF (arbitrary fluorescence units))",[4],28.5
same,outcome,[5],inactive
C[C@H](O)[C@H]1CC[C@H]2[C@@H]3CCC4=CC(=O)CC[C@]4(C)[C@H]3CC[C@]12C,GFP response vs DMSO,[6],97.8% (inactive)
same,GFP response vs DMSO,[6]; [17],93%
same,GFP response vs DMSO,[6]; [18],99.6%
same,GFP response relative to DMSO,[7],117% (inactive)
same,GFP response relative to DMSO,[7]; [19],117%
same,GFP response relative to DMSO,[7]; [20],120%
same,GFP response vs DMSO,[8],95.7% (inactive)
same,"GFP response, % of DMSO",[9],93.7% (inactive)
same,"GFP response, % of DMSO",[10],96.5% (inactive)
same,"GFP response, % of DMSO",[10]; [17],89.9%
same,"GFP response, % of DMSO",[10]; [18],98.7%
Nc1ccc(C(=O)N/N=C2/CN3CCC2CC3)cc1,inhibition,[11],-1.4% (inactive)
same,binding response (% of control),[12],102% (inactive)
same,response (percent of control binding),[13],98.3% (inactive)
same,response (% of control binding),[14],99.4% (inactive)
same,binding response (% of control),[15],100% (inactive)
same,response (percent of control binding),[16],92.4% (inactive)
Cc1sc(-n2c(C)cc(C=C3C(=O)NC(=O)NC3=O)c2C)c(C#N)c1C,outcome,[1],inactive
same,"fluorescence, percent of control (lower = inhibition)",[2],27.5%
same,"GTP binding signal, raw median fluorescence (lower = inhibition) (MCF (arbitrary fluorescence units))",[4],199
same,outcome,[5],inactive
O=C1CN=C(c2ccccc2)c2cc(Br)ccc2N1Cc1cc(=O)n2ccccc2n1,outcome,[1],inactive
same,"fluorescence, percent of control (lower = inhibition)",[2],47.5%
same,"GTP binding signal, raw median fluorescence (lower = inhibition) (MCF (arbitrary fluorescence units))",[4],216
same,outcome,[5],inactive
O=c1[nH]c(=S)[nH]c(O)c1N=Nc1cc2c(cc1[N+](=O)[O-])OCO2,outcome,[1],inactive
same,"fluorescence, percent of control (lower = inhibition)",[2],24.3%
same,outcome,[3],inactive
same,"GTP binding signal, raw median fluorescence (lower = inhibition) (MCF (arbitrary fluorescence units))",[4],211
same,outcome,[5],inactive
CC(Oc1ccc(-c2ccccc2)cc1)C(=O)O (stereo not drawn),outcome,[1],inactive
same,"fluorescence, percent of control (lower = inhibition)",[2],126%
same,outcome,[3],inactive
same,"GTP binding signal, raw median fluorescence (lower = inhibition) (MCF (arbitrary fluorescence units))",[4],213
same,outcome,[5],inactive
O=C(O)c1cn(Cc2ccccc2F)c2ccccc12,outcome,[1],inactive
same,"fluorescence, percent of control (lower = inhibition)",[2],93%
same,outcome,[3],inactive
same,"GTP binding signal, raw median fluorescence (lower = inhibition) (MCF (arbitrary fluorescence units))",[4],68.4
same,outcome,[5],inactive
O=C1NC(=S)N(Cc2ccco2)C(=O)/C1=C\c1cccs1,outcome,[1],inactive
same,"fluorescence, percent of control (lower = inhibition)",[2],54.7%
same,outcome,[3],inactive
same,"GTP binding signal, raw median fluorescence (lower = inhibition) (MCF (arbitrary fluorescence units))",[4],167
same,outcome,[5],inactive
Cc1ccccc1OCCCn1cc(C(=O)O)c2ccccc21,outcome,[1],inactive
same,"fluorescence, percent of control (lower = inhibition)",[2],68.3%
same,outcome,[3],inactive
same,"GTP binding signal, raw median fluorescence (lower = inhibition) (MCF (arbitrary fluorescence units))",[4],37.8
same,outcome,[5],inactive
